CHO-K1 Ca antag: M1 antagonist counterscreen hit in parental CHO-K1 cells; inhibition, % at 3 µM; ATP-induced calcium, Fluo-8 fluorescence; 0.6% of 360,000 active;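 active = inhibition above a per-plate cutoff, the plate's mean sample inhibition plus 3 SD, cut at about 24% in these data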;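 also: 0% = DMSO plus EC80 ATP and 100% = DMSO alone without ATP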
CHRM1 agonist: human M1 muscarinic receptor agonists, primary screen, Fluo-8 calcium fluorescence, CHO-K1 cells, HTS; activation, % at 3 µM; CHO-K1 hM1, agonist mode; 0% DMSO, 100% acetylcholine EC100; 0.33% of 360,000 active; AID 588814, 2011;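 active = activation above the run's mean compound activation plus 3 SD, cut at about 16% in these data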;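 also: peak over basal fluorescence ratio within a 140 s kinetic read after compound addition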
Target sequence (P11229 whole entry, looked up): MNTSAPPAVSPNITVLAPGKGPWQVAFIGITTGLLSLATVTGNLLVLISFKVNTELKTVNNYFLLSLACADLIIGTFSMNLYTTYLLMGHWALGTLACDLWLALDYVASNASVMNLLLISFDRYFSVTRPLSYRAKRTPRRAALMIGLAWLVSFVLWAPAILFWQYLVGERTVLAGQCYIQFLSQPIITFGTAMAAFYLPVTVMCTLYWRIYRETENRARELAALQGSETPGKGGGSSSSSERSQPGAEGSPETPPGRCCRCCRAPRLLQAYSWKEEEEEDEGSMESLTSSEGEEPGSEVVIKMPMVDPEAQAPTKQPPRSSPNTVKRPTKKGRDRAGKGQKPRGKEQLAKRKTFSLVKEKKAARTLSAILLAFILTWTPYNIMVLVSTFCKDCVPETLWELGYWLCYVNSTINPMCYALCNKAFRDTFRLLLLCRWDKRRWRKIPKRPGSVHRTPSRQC
M1 ag parental: counter-screen for M1 agonists: effect in parental CHO-K1 cells. Fluo-8 calcium fluorescence; scaled to maximal ATP response, vehicle zero. activation, % at 3 µM. 0.48% of 360,000 active; in the data active = activation above about 15%;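 also: untransfected CHO-K1 host cells lacking M1 receptor as counterscreen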
CHRM1 antagonist: human M1 muscarinic receptor antagonists, primary screen, CHO-K1 cells, Fluo-8 calcium fluorescence, 1536-well. CHO-K1 hM1, ACh EC80 antagonist. 1.3% of 360,000 active. inhibition, % at 3 µM. Muscarinic acetylcholine receptor M1 (Homo sapiens), P11229;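 active = percent inhibition above its own plate's cutoff, namely the mean of that plate's compound wells plus 3 SD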;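 also: peak over basal fluorescence ratio during 140 s after agonist addition; 0% = ACh EC80 plus DMSO and 100% = DMSO alone without agonist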
CHRM1 PAM: human M1 muscarinic receptor positive allosteric modulators, primary screen, CHO-K1 cells, Fluo-8 calcium fluorescence, 1536-well | Muscarinic acetylcholine receptor M1 (Homo sapiens), P11229 | CHO-K1 hM1, ACh EC20; 0% = ACh EC20, 100% = maximal ACh | activation, % at 3 µM | 0.088% of 360,000 active; in the data active = activation above about 19%, passing the limit was not always enough
CHO-K1 Ca PAM: nonselective calcium activators in parental CHO-K1 cells, primary screen, counter-screen for M1 PAM project, cell-based, Fluo-8 calcium fluorescence, full deck, 1536-well | activation, % at 3 µM | ATP EC20; 0% at ATP EC20, 100% at ATP max | 0.02% of 360,000 active;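 active = activation above the run cutoff, the mean activation of all test compounds plus 3 SD, cut at about 40% in these data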;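 also: peak over basal fluorescence ratio in a 140 s read after ATP addition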
An asterisk follows results filed as active; nt = not tested or not shown. Only some compounds are listed: those with a hit (about 2.3% of all), similar ones and a draw of the others.

SMILES	CHO-K1 Ca antag	CHRM1 agonist	M1 ag parental	CHRM1 antagonist	CHRM1 PAM	CHO-K1 Ca PAM
Cc1ccc(C(=O)NCC(=O)OCC(=O)Nc2ccc3[nH]c(=O)[nH]c3c2)cc1	2.0	-4.0	0.7	1.0	2.3	8.0
O=C(Cn1cnc2c(NCc3ccccc3)ncnc21)NCc1ccccc1	-0.4	0.8	0.5	-15.5	9.7	7.2
Cc1ccc(CN2CCC[C@]3(N[C@H](c4ccccc4)[C@@H]4C(=O)N(Cc5ccccc5)C(=O)[C@@H]43)C2=O)cc1	29.3*	-5.1	1.4	3.2	-3.5	-14.9
O=[N+]([O-])c1ccc(N2CCN(c3ccc([N+](=O)[O-])cc3CO)CC2)c(CO)c1	8.0	2.4	18.3*	12.9	-15.9	-25.8
O=C(Nc1ccc(Cl)cc1)Nc1csc([N+](=O)[O-])c1	15.5	7.5	16.5*	28.9	-2.6	2.4
O=C(O)/C=C/C(=O)Nc1ccc(S(=O)(=O)Nc2nccs2)cc1	22.7	-4.4	-0.3	-12.9	-5.4	-10.8
CCN(C(=O)c1ccc(NC(=O)Cc2ccccc2)cc1)c1ccccc1	10.5	2.0	15.9*	2.0	-0.1	-21.1
Cc1ccccc1OCc1nc2ccccc2n1C	-12.6	-5.9	0.1	-9.0	5.1	20.1
CCn1cnnc1SCC(=O)c1c(N)n(C2CC2)c(=O)[nH]c1=O	-18.1	-3.3	-0.1	21.4	-9.3	7.2
Cn1c(/C(C#N)=C/c2ccc(-c3ccc(S(N)(=O)=O)cc3)o2)nc2ccccc21	17.5	1.1	21.7*	30.0	-14.9	14.1
CCc1ccccc1OCCCCN1CCCCC1	-1.0	-9.1	0.3	35.8*	-21.7	1.2
c1ccc2c(c1)OCC(CNc1ncnc3sccc13)O2 (stereo not given)	30.7*	0.7	12.9	22.1	-11.5	3.4
CN(C)CCOC1c2ccccc2CSc2ccccc21 (stereo not given)	1.5	-7.9	0.2	99.0*	-25.5	4.5
CCN=C1SC(C(=O)Nc2cccc(Br)c2)CC(=O)N1CC (stereo not given)	15.7	-3.2	7.9	29.9*	-14.9	-0.6
O=C(CCCc1ccccc1)NCc1ccc(F)cc1	-0.3	-11.4	-0.2	2.1	5.7	23.4
CC(=O)c1cccc(CN2CCN(Cc3ccc(F)cc3)C(CCO)C2)c1 (stereo not given)	10.1	-11.7	0.1	3.8	-1.8	9.4
COC(=O)c1ccc(CSc2nc3c(c(=O)[nH]2)CCC3)cc1	10.3	-1.1	0.6	-5.9	5.6	1.1
COc1ccc(NC(=O)c2cc3ccccc3cc2OC)cc1	-5.9	-5.1	0.9	-0.8	4.2	4.1
OC1CCC(Nc2ccn3nc(-c4cccc(Cl)c4)cc3n2)CC1 (stereo not given)	-6.6	-1.5	3.4	-3.0	-0.5	15.3
CC1CCN(CCCCOc2ccc(Br)cc2)CC1	-3.1	-10.4	1.1	31.4*	-23.9	-3.0
CCCCNC(=O)C1(N2C(=O)c3ccccc3C2=O)CCCC1	-8.6	-2.7	0.0	-4.8	6.6	9.4
CCC(CO)Oc1cc(NC(=O)Cc2ccccc2)c2ncn(C(C)C)c2c1 (stereo not given)	-15.1	-3.7	0.0	4.1	0.8	9.8
CN1C(=S)N(c2cccnc2)C(=O)/C1=C\c1ccc(N(C)C)cc1	12.4	39.4*	21.0*	44.2*	-19.6	4.1
COc1ccc(CNC(=O)[C@@H]2CC=C[C@@H]3CCN(Cc4ccc(Cl)c(Cl)c4)C(=O)[C@@H]32)cc1	-6.0	-2.1	0.0	-4.4	10.1	-0.3
Clc1cccc(Cl)c1C[n+]1ccc2ccccc2c1	1.5	-11.5	0.5	31.4*	-16.7	-8.8
SMILES	CHO-K1 Ca antag	CHRM1 agonist	M1 ag parental	CHRM1 antagonist	CHRM1 PAM	CHO-K1 Ca PAM
COc1ccccc1NC(=O)Cc1nc(=O)[nH]c(=O)[nH]1	15.5	-3.5	0.6	0.0	2.0	-8.0
Cc1ccc2cccc(NC(=S)NC(=O)c3c(Br)cnn3C)c2n1	25.7*	-1.5	0.0	18.7	-7.0	-8.2
COc1ccc(N2CCN(Cc3nc4c(c(=O)n(C)c(=O)n4C)n3CCc3ccccc3)CC2)cc1	26.8*	5.1	-0.2	-14.7	9.7	-4.7
CCCCOc1ccc(/C=N/NC(=S)Nc2cc(C)ccc2C)cc1	28.0*	0.2	1.7	2.0	7.9	-5.4
CSc1cccc(CN2CCC(Oc3cccc(C(=O)N4CCCC4)c3)CC2)c1	-9.4	-6.9	1.7	-3.1	-4.7	17.0
CN(C)CCNc1ccc(Cl)cc1[N+](=O)[O-]	1.6	-7.8	0.6	34.7*	-25.3	7.8
C[C@@H](NC(=O)c1[nH]cnc1C(=O)Nc1cccc(Cl)c1)c1ccccc1	-2.5	-2.1	0.5	-6.2	9.2	1.2
CCC(C(=O)NC1CCCCC1)n1c2ccccc2c2nc(=O)cc(C)n21 (stereo not given)	-14.4	-2.1	0.0	-8.4	6.5	16.2
CCN(CC1CCCN(CCc2cccc(F)c2)C1)C(=O)c1cc(C)oc1C (stereo not given)	-5.8	-5.4	-0.4	42.9*	-19.6	12.1
O=S(=O)(Nc1ccc(Cc2ccncc2)cc1)c1ccc(Cl)c(Cl)c1	-8.4	-5.1	7.6	51.8*	-20.3	16.5
CC1CCC(C(C)C)C(OCC[N+](C)(C)C)C1 (stereo not given)	-3.8	-9.7	0.5	99.7*	-21.6	-8.6
CC[C@H]1c2[nH]c3ccccc3c2C[C@H]2C(=O)N(c3ccc(F)cc3)C(=O)N21	24.0*	-3.5	1.5	9.5	-8.4	-15.5
CCC(C)c1c(O)nc(SCC(=O)N2CCCCC2)[nH]c1=O (stereo not given)	-6.0	0.3	0.8	1.8	1.0	11.3
CCc1cccc(CC)c1N1C(=O)C2=C(SCCCS2)C1=O	12.4	20.2*	26.4*	15.7	-15.9	-2.3
COCCN(C(=O)C1=COCCO1)c1c(N)n(CC(C)C)c(=O)[nH]c1=O	-2.2	-1.0	0.0	3.5	1.2	-8.9
O=C(c1c(F)cccc1F)N(C1CCCCC1)C1CCCCC1	-8.9	-4.5	0.1	-9.6	6.2	13.8
CN1CCN(CC#CCC(O)(c2ccccc2)C2CCCC2)CC1 (stereo not given)	17.3	-5.8	-0.4	34.1*	-16.5	-6.2
Cc1ncc([N+](=O)[O-])n1CC(=O)Nc1ccc(F)cc1F	4.2	-0.7	0.9	-18.9	15.1	7.8
O=C(Oc1ccc2c(c1)O/C(=C\c1ccncc1)C2=O)c1cccs1	7.2	-1.2	1.9	2.4	5.8	-11.6

Compound activity from PubChem BioAssay.
